The record followed here is the supplement of paper PMC6555819.

The first assay has as its system FXR:RXRa (NR concentration 270 nM, RXRa partner concentration 90 nM). The experiment in a line: PBM binding z-score (relative to random genomic background probes); higher = stronger binding; sequences stand for … in GC…GCGATTGACAGCGTAGAATGAAGG
A digest of the protocol:
(§1)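 Random background probes are the reference for binding z-scores. These scores derive from regression-normalized fluorescence on custom Agilent 4×180K protein-binding microarrays incubated 1 h with ligand-free nuclear receptor dimers. Binding was detected with antibodies against each partner (one per run).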
CCTGCTAGGTCATGGTTAGCTAATCTACAGTATG gave a PBM binding z-score of 3.74.

As for AATACAGGGTCACTAGGCCAGTGTAGGTACGAAT, the PBM binding z-score was 5.94.

As for AGAACGAGGTCAATGAGTTGATAGCACGGGTGGC, the PBM binding z-score came to 7.39.

The sequence TCTAGCAGGCCAGAGGGTCACTCTAGAGGTACGG came in with a PBM binding z-score of 0.795.

CCTATTAGTTGACTATAAGGGCAACCGAAGCTCG came in with a PBM binding z-score of 0.392.

With ATCTCTAGGTAAAGATAGTTCAGTGCATGCAAAT, the PBM binding z-score worked out at 0.301.

As for CCTCGGCGGACAACAGGAGGTCAGAGCTGCCAGA, the PBM binding z-score is 0.527.

As to AGAATGAGGGTAAGATCAGGGAAACAGAATACAT, the PBM binding z-score is 0.539.

For TCTATTTGTTGAAGGGCAACCGACGAGTCCGTTT, the PBM binding z-score stood at 0.938.

Regarding CGTCCAAGGTCAATACTAGGTCAGTGAAAGCATT, the PBM binding z-score was 6.7.

Take GCTACTGGGGCATCAGCAGGTTACCATAACTTAA: the PBM binding z-score was -0.035.

Take CCTCCAAGGTCAGCAGGTCAGTGAAAGCGACGTG: the PBM binding z-score was 5.51.

Regarding CCGACTGGGGCAGAAAGGTTACCATTCCATCCGG, the PBM binding z-score came out at 0.282.

Turning to CCTACTTGGTCAAGGTCACACACGCTATAGGTAC, the PBM binding z-score was determined as 4.25.

Take CCTGCTAGGTGAATGGTCAGCTAAAGCAGCTCGC: the PBM binding z-score was -0.48.

The sequence TCTTGTAGATCAAAAGTTAAGAAAGCCGAAGCCT came in with a PBM binding z-score of 0.493.

CCTTACGGGTCACGCCAGGTTATAGCATCGGAGT came in with a PBM binding z-score of 6.4.

Consider GCGACTGGGGCAAAGCAGGTTAACATAAGGTTGG, for which the PBM binding z-score turned out to be 0.921.

GCGACTGCGGCAAAGCAGGTTACCATAAGGTTGG displayed a PBM binding z-score of -0.436.

TAGCCTAGGTCAGATCGGGCCAATATACGCTATA returned a PBM binding z-score of 1.51.

Consider AGAACGAGGGCACGTTGAGTTGATAGCAGAGTAG, for which the PBM binding z-score was determined as 0.758.

In the case of ACAAGCAGGCCAAGTTTGGGTCACTCAAACAAAG, the PBM binding z-score is 0.226.

As to ATCTCTAGGTAACAAGTTCAGTGAAAGAGAGGAC, the PBM binding z-score is 0.883.

As to ACTTACGGGTCATCGAGGTTATAGCACGCGTATA, the PBM binding z-score was 6.76.

The sequence CCGACTGGGGCAGAAAGGCTACCATACCATCCGG displayed a PBM binding z-score of -0.561.

Take ACTTGCAGGCCAAGTTTGGGTCACTCAAACAAAG: the PBM binding z-score was determined as 0.638.

Sequence AGAACGAGGGCAATGAGTTGTTAGCACGGGTGGC had a PBM binding z-score of 0.161.

With CCTTACGGGTCAAGGTTATAGGACGGGTGGTACG, the PBM binding z-score amounted to 5.27.

For CCTTACAGGTCACTCCAGGTTATAGCATCGGAGT, the PBM binding z-score amounted to 5.51.

As to TCTACTAGGTCAGTTGGTCAGCTAACGAGCTGCC, the PBM binding z-score turned out to be 1.67.

TAGCCTAGGTGAGATCGGGCCAGTATACGCTATA returned a PBM binding z-score of -0.31.

As to TGTCAAAGTTCAAAGGTAACGGAAGTATCCACAC, the PBM binding z-score amounted to 7.08.

TCATAAAGGTAAAGGTGAAAGTCGAACGATATGA gave a PBM binding z-score of 1.63.

The sequence ACCGAAAGGTCGAGGTGAGTATAGAGAAAGGGAA returned a PBM binding z-score of 4.42.

For GATACAGGCTCAAGGCCAGAGTACGCGTATTGAT, the PBM binding z-score was -0.696.

TCTTGTAGATCAAGCAGGTTAAGACAGCCTGAGT: the PBM binding z-score turned out to be 0.233.

TCGAGTAGGTTACCAATGGAGCATTCAGCTTTCT gave a PBM binding z-score of -0.291.

As to TTACCAAGGTGCGCTGAGGTCGTTGATCCAACTC, the PBM binding z-score was determined as 0.911.

TAGCCGAGGTCAGATCGGGCCAGTATACGCTATA registered a PBM binding z-score of 5.46.

The next assay relates to LXRa:RXRa (NR concentration 270 nM, RXRa partner concentration 90 nM). Described as above. A digest of the protocol:
as §1
For the sequence CCTGCTAGGTCATGGTTAGCTAATCTACAGTATG, the PBM binding z-score is 2.32.

Sequence AATACAGGGTCACTAGGCCAGTGTAGGTACGAAT displayed a PBM binding z-score of 5.39.

AGAACGAGGTCAATGAGTTGATAGCACGGGTGGC had a PBM binding z-score of 5.21.

For the sequence TCTAGCAGGCCAGAGGGTCACTCTAGAGGTACGG, the PBM binding z-score came out at 0.863.

In turn, CCTATTAGTTGACTATAAGGGCAACCGAAGCTCG showed a PBM binding z-score of 0.149.

ATCTCTAGGTAAAGATAGTTCAGTGCATGCAAAT yielded a PBM binding z-score of 4.

Consider CCTCGGCGGACAACAGGAGGTCAGAGCTGCCAGA, for which the PBM binding z-score was determined as 1.43.

AGAATGAGGGTAAGATCAGGGAAACAGAATACAT came in with a PBM binding z-score of 0.166.

The sequence TCTATTTGTTGAAGGGCAACCGACGAGTCCGTTT had a PBM binding z-score of 1.22.

In turn, CGTCCAAGGTCAATACTAGGTCAGTGAAAGCATT displayed a PBM binding z-score of 5.42.

In the case of GCTACTGGGGCATCAGCAGGTTACCATAACTTAA, the PBM binding z-score was -0.127.

In the case of CCTCCAAGGTCAGCAGGTCAGTGAAAGCGACGTG, the PBM binding z-score worked out at 3.58.

With CCGACTGGGGCAGAAAGGTTACCATTCCATCCGG, the PBM binding z-score was 0.271.

CCTACTTGGTCAAGGTCACACACGCTATAGGTAC gave a PBM binding z-score of 4.24.

The sequence CCTGCTAGGTGAATGGTCAGCTAAAGCAGCTCGC displayed a PBM binding z-score of -0.375.

In turn, TCTTGTAGATCAAAAGTTAAGAAAGCCGAAGCCT returned a PBM binding z-score of 0.329.

Take CCTTACGGGTCACGCCAGGTTATAGCATCGGAGT: the PBM binding z-score was found to be 6.03.

In the case of GCGACTGGGGCAAAGCAGGTTAACATAAGGTTGG, the PBM binding z-score is 0.436.

GCGACTGCGGCAAAGCAGGTTACCATAAGGTTGG returned a PBM binding z-score of -0.494.

Sequence TAGCCTAGGTCAGATCGGGCCAATATACGCTATA displayed a PBM binding z-score of 1.46.

AGAACGAGGGCACGTTGAGTTGATAGCAGAGTAG: the PBM binding z-score was 0.705.

ACAAGCAGGCCAAGTTTGGGTCACTCAAACAAAG registered a PBM binding z-score of 0.181.

ATCTCTAGGTAACAAGTTCAGTGAAAGAGAGGAC yielded a PBM binding z-score of 1.09.

Sequence ACTTACGGGTCATCGAGGTTATAGCACGCGTATA yielded a PBM binding z-score of 4.95.

Sequence CCGACTGGGGCAGAAAGGCTACCATACCATCCGG yielded a PBM binding z-score of -0.818.

ACTTGCAGGCCAAGTTTGGGTCACTCAAACAAAG: the PBM binding z-score was determined as 0.231.

On to AGAACGAGGGCAATGAGTTGTTAGCACGGGTGGC, for which the PBM binding z-score came out at 0.00811.

CCTTACGGGTCAAGGTTATAGGACGGGTGGTACG gave a PBM binding z-score of 3.82.

As to CCTTACAGGTCACTCCAGGTTATAGCATCGGAGT, the PBM binding z-score was 7.41.

In turn, TCTACTAGGTCAGTTGGTCAGCTAACGAGCTGCC displayed a PBM binding z-score of 1.12.

In the case of TAGCCTAGGTGAGATCGGGCCAGTATACGCTATA, the PBM binding z-score is -0.533.

TGTCAAAGTTCAAAGGTAACGGAAGTATCCACAC: the PBM binding z-score was 6.74.

For TCATAAAGGTAAAGGTGAAAGTCGAACGATATGA, the PBM binding z-score was 1.78.

ACCGAAAGGTCGAGGTGAGTATAGAGAAAGGGAA yielded a PBM binding z-score of 3.23.

For GATACAGGCTCAAGGCCAGAGTACGCGTATTGAT, the PBM binding z-score was -0.88.

TCTTGTAGATCAAGCAGGTTAAGACAGCCTGAGT showed a PBM binding z-score of 0.271.

The sequence TCGAGTAGGTTACCAATGGAGCATTCAGCTTTCT came in with a PBM binding z-score of 0.37.

In turn, TTACCAAGGTGCGCTGAGGTCGTTGATCCAACTC showed a PBM binding z-score of 0.599.

Regarding TAGCCGAGGTCAGATCGGGCCAGTATACGCTATA, the PBM binding z-score turned out to be 4.26.
